In the supplement of paper PMC10849652:
Targets with a hit are over-represented here; the source holds about 8,800 in all. About 0.5% of all pairs of compound and target were hits.

Tests used:
Experiment in all cases: log2 fold change, soluble protein after heating vs DMSO (PISA); higher = thermal stabilisation; K562 lysate, 10 uM; active = over 0.2 and 3.5 SD of the protein, either way, in both replicates (recomputed)
[1] = compound: CCCS(=O)(=O)Nc1ccc(F)c(C(=O)c2c[nH]c3ncc(-c4ccc(Cl)cc4)cc23)c1F [vemurafenib]
Method in brief: (§1)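 Soluble protein was defined as the supernatant remaining after 21,000xg for 90 min, following pooling of heated aliquots and adjustment to 0.5% NP-40 at 4°C. Before that, crude K562 extract at 1 mg/mL protein in PBS pH 7.4 with 1 mM MgCl2 was treated with 10 μM compound for 30 min and heated for 3 min across 48°C-58°C. Quantification used TMTpro 16plex LC-MS/MS with channel sums equalised, and values are log-two fold changes in thermal stability relative to solvent controls from duplicates.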

[2] = compound: CCCS(=O)(=O)Nc1ccc(F)c(C(=O)c2c[nH]c3ncc(Cl)cc23)c1F
Method in brief: as §1

[3] = compound: CCN(CCCOc1ccc2c(Nc3cc(CC(=O)Nc4cccc(F)c4)[nH]n3)ncnc2c1)CCOP(=O)(O)O [barasertib]
Method in brief: as §1

[4] = compound: CC[C@@H]1C(=O)N(C)c2cnc(Nc3ccc(C(=O)NC4CCN(C)CC4)cc3OC)nc2N1C1CCCC1
Method in brief: as §1

[5] = compound: CC[C@@H]1C(=O)N(C)c2cnc(Nc3ccc(C(=O)N[C@H]4CC[C@H](N5CCN(CC6CC6)CC5)CC4)cc3OC)nc2N1C(C)C [volasertib]
Method in brief: as §1

[6] = compound: CCn1c(C(=O)N(C2CC2)C2CC2)cc2c3c(ncn3C)c(Nc3cc(C)n(C)n3)nc21
Method in brief: as §1

[7] = compound: CCn1cc(-c2ccnc3[nH]c(-c4cccc(CN(C)C)c4)cc23)c(-c2ccc(NC(=O)N(C)C)cc2)n1
Method in brief: as §1

[8] = compound: CN1CCC(CNc2ccc3ncc(-c4cccc(OC(F)(F)F)c4)n3n2)CC1
Method in brief: as §1

[9] = compound: CN1CCN(CCOc2cc(OC3CCOCC3)c3c(Nc4c(Cl)ccc5c4OCO5)ncnc3c2)CC1 [saracatinib]
Method in brief: as §1

[10] = compound: CN1CCN(c2nc(C3=C(c4c[nH]c5ccccc45)C(=O)NC3=O)c3ccccc3n2)CC1 [sotrastaurin]
Method in brief: as §1

Measured: log2 fold change

RFC3 (UniProt P40938)
inactive: [1] 0.021 | [2] 0.025 | [3] 0.046 | [4] -0.033 | [5] -0.065 | [6] 0.013 | [7] 0.133 | [8] 0.001 | [9] 0.001 | [10] 0.039

SCML2 (UniProt Q9UQR0)
inactive: [1] 0.033 | [2] -0.006 | [3] -0.028 | [4] -0.007 | [5] -0.018 | [6] 0.02 | [7] 0.033 | [8] 0.032 | [9] 0.064 | [10] -0.067

RABGGTB (UniProt P53611)
Chain of UniProt P53611 (P53611 whole entry, looked up): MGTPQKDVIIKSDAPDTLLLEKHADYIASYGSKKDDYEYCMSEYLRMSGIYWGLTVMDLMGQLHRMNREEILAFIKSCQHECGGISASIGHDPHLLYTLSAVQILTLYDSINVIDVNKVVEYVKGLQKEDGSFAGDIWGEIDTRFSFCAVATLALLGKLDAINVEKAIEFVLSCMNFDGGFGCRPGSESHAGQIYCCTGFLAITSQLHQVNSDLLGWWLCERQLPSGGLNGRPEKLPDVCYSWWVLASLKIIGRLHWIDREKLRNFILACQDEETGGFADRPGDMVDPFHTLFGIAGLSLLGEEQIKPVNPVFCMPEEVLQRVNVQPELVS
inactive: [1] -0.022 | [2] 0.058 | [3] 0.096 | [4] -0.034 | [5] 0.008 | [6] -0.031 | [7] 0.151 | [8] -0.033 | [9] -0.017 | [10] 0.037

RCAN1 (UniProt P53805)
Chain of UniProt P53805 (P53805 whole entry, looked up): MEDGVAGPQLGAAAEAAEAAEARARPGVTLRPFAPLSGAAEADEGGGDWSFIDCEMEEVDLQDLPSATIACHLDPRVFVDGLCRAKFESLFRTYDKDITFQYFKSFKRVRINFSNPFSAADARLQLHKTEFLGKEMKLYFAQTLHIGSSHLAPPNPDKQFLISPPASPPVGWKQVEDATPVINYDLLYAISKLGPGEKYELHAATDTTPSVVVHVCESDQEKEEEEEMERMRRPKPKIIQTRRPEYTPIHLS
inactive: [1] 0.028 | [2] 0.061 | [3] 0.034 | [4] -0.022 | [5] -0.026 | [6] -0.06 | [7] -0.024 | [8] 0.041 | [9] 0.025 | [10] -0.056

RMC1 (UniProt Q96DM3)
inactive: [1] 0.009 | [2] 0.029 | [3] 0.003 | [4] 0.028 | [5] -0.044 | [6] -0.02 | [7] 0 | [8] 0.024 | [9] 0.018 | [10] -0.015

RPS18 (UniProt P62269)
inactive: [1] 0.006 | [2] 0.022 | [3] -0.007 | [4] -0.014 | [5] 0.018 | [6] 0.009 | [8] 0.063 | [9] 0.002 | [10] 0
active: [7] -0.219

RNF213, A0A0A0MTC1
inactive: [1] 0.017 | [2] 0.025 | [3] 0.076 | [4] -0.038 | [5] -0.077 | [6] 0.027 | [7] -0.05 | [8] -0.053 | [9] 0.027 | [10] 0.043

SASS6 (UniProt Q6UVJ0)
inactive: [1] 0.042 | [2] -0.024 | [3] -0.016 | [4] 0.039 | [5] -0.024 | [6] 0.024 | [7] 0.154 | [8] -0.047 | [9] 0.059 | [10] -0.02

RPS26P11 (UniProt Q5JNZ5)
active: [7] -0.688
inactive: [1] 0.012 | [2] -0.01 | [3] -0.03 | [4] 0.041 | [5] 0.017 | [6] 0.02 | [8] 0.224 | [9] 0.009 | [10] 0.05

RRM1 (UniProt P23921)
Chain of UniProt P23921 (P23921 whole entry, looked up): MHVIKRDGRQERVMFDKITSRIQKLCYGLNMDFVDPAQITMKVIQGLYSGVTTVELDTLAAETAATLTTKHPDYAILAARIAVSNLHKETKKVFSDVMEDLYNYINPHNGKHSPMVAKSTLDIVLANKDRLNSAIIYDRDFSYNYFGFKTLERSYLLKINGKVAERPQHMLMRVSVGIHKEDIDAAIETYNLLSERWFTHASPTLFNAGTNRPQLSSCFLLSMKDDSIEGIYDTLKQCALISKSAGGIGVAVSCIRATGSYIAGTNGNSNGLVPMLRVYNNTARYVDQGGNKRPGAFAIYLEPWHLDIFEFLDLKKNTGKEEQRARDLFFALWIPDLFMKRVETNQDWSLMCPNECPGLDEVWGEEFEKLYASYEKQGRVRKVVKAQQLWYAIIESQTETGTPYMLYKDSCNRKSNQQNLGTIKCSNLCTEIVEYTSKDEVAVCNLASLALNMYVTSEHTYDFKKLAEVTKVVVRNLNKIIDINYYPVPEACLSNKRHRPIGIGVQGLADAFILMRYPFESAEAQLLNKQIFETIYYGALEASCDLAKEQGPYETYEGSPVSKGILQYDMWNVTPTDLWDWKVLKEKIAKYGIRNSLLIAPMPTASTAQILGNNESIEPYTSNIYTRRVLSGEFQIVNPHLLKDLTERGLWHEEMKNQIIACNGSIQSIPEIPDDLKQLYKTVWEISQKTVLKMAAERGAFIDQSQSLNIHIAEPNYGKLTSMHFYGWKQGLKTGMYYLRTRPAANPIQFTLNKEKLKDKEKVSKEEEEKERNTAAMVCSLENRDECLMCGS
inactive: [1] 0.023 | [2] 0.018 | [3] 0.011 | [4] -0.065 | [5] -0.063 | [6] 0.003 | [7] -0.045 | [8] -0.031 | [9] -0.02 | [10] -0.016

SBF1 isoform 4 (UniProt O95248)
inactive: [1] 0.118 | [2] 0.012 | [3] 0.033 | [4] 0.071 | [5] -0.111 | [6] 0.014 | [7] -0.107 | [8] 0.029 | [9] 0.062 | [10] 0

RASA3 (UniProt Q14644)
Chain of UniProt Q14644 (Q14644 whole entry, looked up): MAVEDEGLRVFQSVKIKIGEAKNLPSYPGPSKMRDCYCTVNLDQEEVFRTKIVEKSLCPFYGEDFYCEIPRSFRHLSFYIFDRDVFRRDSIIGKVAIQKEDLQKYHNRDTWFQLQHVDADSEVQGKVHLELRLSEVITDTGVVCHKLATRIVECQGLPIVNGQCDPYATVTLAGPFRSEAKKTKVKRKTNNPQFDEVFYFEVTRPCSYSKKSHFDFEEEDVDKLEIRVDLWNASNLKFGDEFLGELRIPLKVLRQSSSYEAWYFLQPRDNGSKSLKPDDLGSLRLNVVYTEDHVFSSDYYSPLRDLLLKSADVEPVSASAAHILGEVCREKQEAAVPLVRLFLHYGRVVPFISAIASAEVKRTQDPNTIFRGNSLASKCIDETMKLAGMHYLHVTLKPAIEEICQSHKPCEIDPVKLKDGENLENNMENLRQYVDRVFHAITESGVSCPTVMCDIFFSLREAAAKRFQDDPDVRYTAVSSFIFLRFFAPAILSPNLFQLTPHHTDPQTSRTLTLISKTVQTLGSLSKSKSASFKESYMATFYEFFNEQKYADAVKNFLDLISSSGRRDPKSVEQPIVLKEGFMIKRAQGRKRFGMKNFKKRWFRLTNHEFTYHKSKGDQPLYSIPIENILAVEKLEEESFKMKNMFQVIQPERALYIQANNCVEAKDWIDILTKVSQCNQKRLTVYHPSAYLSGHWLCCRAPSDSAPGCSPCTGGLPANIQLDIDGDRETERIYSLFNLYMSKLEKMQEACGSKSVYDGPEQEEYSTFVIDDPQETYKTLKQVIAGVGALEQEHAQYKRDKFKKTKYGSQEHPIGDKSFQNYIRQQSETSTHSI
inactive: [1] -0.008 | [2] 0.009 | [3] 0.107 | [4] -0.1 | [5] -0.082 | [6] -0.058 | [7] 0.105 | [8] 0.298 | [9] -0.003 | [10] 0.048

RSU1 (UniProt Q15404)
active: [7] 0.405
inactive: [1] -0.006 | [2] 0.005 | [3] -0.067 | [4] 0.026 | [5] 0.022 | [6] 0.004 | [8] -0.143 | [9] -0.032 | [10] -0.019

SESN2 (UniProt P58004)
Chain of UniProt P58004 (P58004 whole entry, looked up): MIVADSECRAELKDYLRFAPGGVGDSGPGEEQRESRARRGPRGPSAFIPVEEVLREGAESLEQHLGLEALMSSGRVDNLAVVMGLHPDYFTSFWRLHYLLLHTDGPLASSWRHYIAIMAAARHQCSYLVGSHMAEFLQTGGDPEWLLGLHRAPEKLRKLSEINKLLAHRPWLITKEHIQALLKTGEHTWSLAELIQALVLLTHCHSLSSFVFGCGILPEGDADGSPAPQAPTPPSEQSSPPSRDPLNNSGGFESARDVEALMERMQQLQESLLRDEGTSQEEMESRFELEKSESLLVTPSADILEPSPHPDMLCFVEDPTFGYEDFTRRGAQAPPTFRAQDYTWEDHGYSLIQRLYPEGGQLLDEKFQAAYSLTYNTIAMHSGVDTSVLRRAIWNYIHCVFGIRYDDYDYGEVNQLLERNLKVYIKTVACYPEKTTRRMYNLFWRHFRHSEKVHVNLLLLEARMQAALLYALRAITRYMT
inactive: [1] -0.008 | [2] 0.025 | [3] 0.049 | [4] -0.103 | [5] -0.066 | [6] 0.019 | [7] 0.02 | [8] -0.105 | [9] -0.043 | [10] 0.047

RIOK2 (UniProt Q9BVS4)
inactive: [1] -0.074 | [2] 0.006 | [3] -0.053 | [4] 0.016 | [5] -0.026 | [6] -0.03 | [7] -0.115 | [8] 0.066 | [9] -0.023 | [10] 0.04

RPS29 (UniProt P62273)
inactive: [1] -0.005 | [2] 0.039 | [3] -0.034 | [4] -0.028 | [5] 0.078 | [6] 0.109 | [8] -0.262 | [9] -0.007 | [10] -0.133
active: [7] 1.01

REL isoform 2 (UniProt Q04864)
inactive: [1] -0.035 | [2] 0.017 | [3] 0.033 | [4] 0.049 | [5] -0.032 | [6] 0.025 | [7] 0.02 | [8] -0.174 | [9] -0.002 | [10] -0.022

RNF181 (UniProt Q9P0P0)
inactive: [1] -0.06 | [2] 0.025 | [3] 0.179 | [4] -0.036 | [5] 0.004 | [6] 0.018 | [7] -0.013 | [8] -0.035 | [9] -0.03 | [10] -0.02

RAD50 isoform 2 (UniProt Q92878)
inactive: [1] 0.004 | [2] 0.013 | [3] 0.025 | [4] -0.011 | [5] -0.047 | [6] 0.039 | [7] -0.024 | [8] -0.024 | [9] 0 | [10] 0.036

RBBP8 isoform 2 (UniProt Q99708)
inactive: [1] 0.002 | [2] 0.182 | [3] -0.013 | [4] 0.079 | [5] -0.019 | [6] -0.065 | [7] 0.065 | [8] -0.021 | [9] 0.018 | [10] -0.017

RINT1 (UniProt Q6NUQ1)
inactive: [1] 0.065 | [2] 0.022 | [3] 0.095 | [4] -0.055 | [5] -0.113 | [6] 0.088 | [7] -0.048 | [8] -0.044 | [9] 0.095 | [10] 0.058

SDHA (UniProt P31040)
inactive: [1] 0.042 | [2] 0.018 | [3] -0.032 | [4] -0.004 | [5] 0.002 | [6] -0.003 | [7] -0.022 | [8] 0.02 | [9] -0.02 | [10] 0.005

QRSL1 (UniProt Q9H0R6)
inactive: [1] 0.134 | [2] 0.012 | [3] 0.044 | [4] -0.004 | [5] -0.057 | [6] 0.008 | [7] -0.178 | [8] -0.138 | [9] -0.056 | [10] 0.071

RALGAPA1 isoform 6 (UniProt Q6GYQ0)
Chain of UniProt Q6GYQ0 (Q6GYQ0 whole entry, looked up): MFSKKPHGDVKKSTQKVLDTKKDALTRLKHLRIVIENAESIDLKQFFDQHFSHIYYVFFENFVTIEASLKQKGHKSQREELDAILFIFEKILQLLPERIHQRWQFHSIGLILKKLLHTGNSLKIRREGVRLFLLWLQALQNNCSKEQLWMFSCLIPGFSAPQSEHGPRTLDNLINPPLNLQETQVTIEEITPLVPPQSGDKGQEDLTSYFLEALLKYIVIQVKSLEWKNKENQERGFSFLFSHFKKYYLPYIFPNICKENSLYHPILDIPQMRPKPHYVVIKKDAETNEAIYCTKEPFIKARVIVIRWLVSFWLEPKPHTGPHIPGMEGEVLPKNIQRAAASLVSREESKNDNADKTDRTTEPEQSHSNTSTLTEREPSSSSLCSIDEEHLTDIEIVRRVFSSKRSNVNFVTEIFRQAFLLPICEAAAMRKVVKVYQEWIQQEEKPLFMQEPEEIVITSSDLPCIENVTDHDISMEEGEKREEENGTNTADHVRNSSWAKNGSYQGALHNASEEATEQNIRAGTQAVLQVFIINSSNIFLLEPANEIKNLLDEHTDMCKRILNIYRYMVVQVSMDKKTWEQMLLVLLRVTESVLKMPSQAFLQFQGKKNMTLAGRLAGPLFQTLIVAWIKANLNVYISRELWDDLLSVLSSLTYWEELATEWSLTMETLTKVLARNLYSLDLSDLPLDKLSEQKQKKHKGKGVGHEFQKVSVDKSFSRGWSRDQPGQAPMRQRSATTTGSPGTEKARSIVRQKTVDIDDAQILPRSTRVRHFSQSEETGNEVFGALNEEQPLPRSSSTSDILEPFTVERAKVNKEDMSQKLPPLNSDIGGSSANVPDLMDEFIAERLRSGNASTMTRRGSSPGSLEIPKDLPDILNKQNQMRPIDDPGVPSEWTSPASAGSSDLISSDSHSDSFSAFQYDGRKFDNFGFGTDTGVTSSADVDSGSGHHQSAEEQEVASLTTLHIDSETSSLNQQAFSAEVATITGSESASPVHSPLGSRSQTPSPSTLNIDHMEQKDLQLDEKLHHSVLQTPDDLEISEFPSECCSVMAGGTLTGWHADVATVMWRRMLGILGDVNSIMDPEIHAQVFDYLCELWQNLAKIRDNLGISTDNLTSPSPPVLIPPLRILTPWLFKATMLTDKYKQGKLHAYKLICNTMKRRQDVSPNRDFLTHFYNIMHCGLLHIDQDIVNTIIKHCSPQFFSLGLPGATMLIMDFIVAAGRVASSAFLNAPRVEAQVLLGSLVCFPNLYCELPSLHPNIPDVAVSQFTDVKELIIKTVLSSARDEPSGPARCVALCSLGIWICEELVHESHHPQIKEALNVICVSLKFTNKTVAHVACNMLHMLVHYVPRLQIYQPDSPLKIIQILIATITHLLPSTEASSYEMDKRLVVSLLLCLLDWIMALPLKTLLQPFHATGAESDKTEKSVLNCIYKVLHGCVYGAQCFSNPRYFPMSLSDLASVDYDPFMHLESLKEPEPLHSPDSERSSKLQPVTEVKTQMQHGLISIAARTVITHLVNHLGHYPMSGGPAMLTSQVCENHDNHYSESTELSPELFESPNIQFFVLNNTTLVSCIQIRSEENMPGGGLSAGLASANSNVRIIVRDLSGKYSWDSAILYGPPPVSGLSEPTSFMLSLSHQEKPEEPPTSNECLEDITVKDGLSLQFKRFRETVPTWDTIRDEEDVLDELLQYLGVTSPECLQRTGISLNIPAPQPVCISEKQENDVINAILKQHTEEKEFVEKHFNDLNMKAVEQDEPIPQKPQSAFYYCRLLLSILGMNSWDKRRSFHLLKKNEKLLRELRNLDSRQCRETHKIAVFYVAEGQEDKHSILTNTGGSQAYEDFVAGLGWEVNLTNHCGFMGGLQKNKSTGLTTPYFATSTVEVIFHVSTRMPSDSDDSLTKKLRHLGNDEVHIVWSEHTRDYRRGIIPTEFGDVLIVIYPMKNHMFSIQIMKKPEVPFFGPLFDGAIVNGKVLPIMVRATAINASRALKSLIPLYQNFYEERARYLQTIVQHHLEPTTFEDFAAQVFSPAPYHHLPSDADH
inactive: [1] -0.008 | [2] 0.017 | [3] 0.196 | [4] 0.02 | [5] -0.03 | [6] -0.007 | [8] 0.074 | [9] 0.049 | [10] 0.03
active: [7] -0.377

RABL3 (UniProt Q5HYI8)
inactive: [1] 0.043 | [2] 0.024 | [3] 0.033 | [4] -0.072 | [5] -0.045 | [6] 0.632 | [7] -0.045 | [8] -0.032 | [9] 0.018 | [10] 0.069

RNASEH2B (UniProt Q5TBB1)
Chain of UniProt Q5TBB1 (Q5TBB1 whole entry, looked up): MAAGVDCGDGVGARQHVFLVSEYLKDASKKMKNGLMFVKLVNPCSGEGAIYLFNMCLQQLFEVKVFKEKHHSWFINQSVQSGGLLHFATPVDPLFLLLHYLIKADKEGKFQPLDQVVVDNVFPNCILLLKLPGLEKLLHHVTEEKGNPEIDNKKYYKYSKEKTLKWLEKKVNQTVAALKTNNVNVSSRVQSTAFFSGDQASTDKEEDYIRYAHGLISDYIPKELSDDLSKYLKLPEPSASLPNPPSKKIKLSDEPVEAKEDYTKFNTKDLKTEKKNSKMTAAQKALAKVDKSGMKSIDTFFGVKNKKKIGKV
inactive: [1] -0.008 | [2] 0.034 | [3] -0.035 | [4] -0.056 | [5] -0.044 | [6] -0.001 | [7] 0.026 | [8] -0.101 | [9] -0.022 | [10] 0.062

RCOR1 (UniProt Q9UKL0)
inactive: [1] 0.028 | [2] -0.03 | [3] 0.108 | [4] -0.008 | [5] 0.003 | [6] -0.001 | [7] -0.071 | [8] 0.017 | [9] 0.001 | [10] 0.004

RBSN (UniProt Q9H1K0)
inactive: [1] 0.051 | [2] 0.01 | [3] 0.023 | [4] 0.035 | [5] -0.087 | [6] 0.006 | [7] -0.075 | [8] 0.038 | [9] 0.023 | [10] -0.019

RAB3IL1 (UniProt E9PK89)
inactive: [1] -0.154 | [2] 0.031 | [3] -0.001 | [4] -0.079 | [5] 0.031 | [6] -0.054 | [7] 0.026 | [8] -0.047 | [9] -0.043 | [10] -0.013
